The record followed here is PubChem BioAssay AID2284136 (EPA ToxCast).

The source made the active and inactive calls. Rule for the calls: active = hit-call score of the fitted dose curve at least 0.9, where 1 is the maximum; inactive = score below 0.9.

One may read the AC50 as the concentration at which the activity in the assay is half-maximal.

Chain of Tyrosine-protein phosphatase non-receptor type 11 (Homo sapiens) (Q06124 whole entry, looked up): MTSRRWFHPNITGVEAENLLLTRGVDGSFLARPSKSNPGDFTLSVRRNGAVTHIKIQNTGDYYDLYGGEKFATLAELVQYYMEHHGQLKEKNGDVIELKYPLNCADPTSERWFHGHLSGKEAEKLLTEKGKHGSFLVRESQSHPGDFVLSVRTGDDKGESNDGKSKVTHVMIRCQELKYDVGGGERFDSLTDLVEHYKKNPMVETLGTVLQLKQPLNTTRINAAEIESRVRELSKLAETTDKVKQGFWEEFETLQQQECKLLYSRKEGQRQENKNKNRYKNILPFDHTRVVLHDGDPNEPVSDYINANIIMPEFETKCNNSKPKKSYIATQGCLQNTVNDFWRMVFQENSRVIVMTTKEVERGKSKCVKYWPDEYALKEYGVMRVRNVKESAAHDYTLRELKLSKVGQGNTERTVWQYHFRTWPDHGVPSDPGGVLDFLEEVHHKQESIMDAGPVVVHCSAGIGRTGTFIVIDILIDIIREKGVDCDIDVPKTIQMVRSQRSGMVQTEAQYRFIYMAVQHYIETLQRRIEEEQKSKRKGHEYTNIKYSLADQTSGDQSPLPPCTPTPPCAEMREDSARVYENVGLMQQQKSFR

The experiment deals with Tyrosine-protein phosphatase non-receptor type 11 (Homo sapiens) (UniProt Q06124). Put plainly: ERF_FR_ENZ_hPTPN11: Eurofins (ERF) Enzymatic Assay for human Phosphatase Receptor (PTPN11/SHP2). As for the experimental part:
ERF_FR_ENZ_hPTPN11 is a biochemical, single-readout assay that uses extracted gene-proteins in a cell-free assay. Measurements were taken 0.5 hour after chemical dosing in a 96-well plate. See SHP2 Human Phosphatase Enzymatic Assay, PhosphataseProfiler.ERF_FR_ENZ_hPTPN11 is an assay component calculated from the ERF_FR_ENZ_hPTPN11 assay. It is designed to measure enzyme activity using a type of enzyme reporter as detected by fluorescence intensity with spectrophotometry technology.Data from the assay component ERF_FR_ENZ_hPTPN11 was analyzed at the assay endpoint, ERF_FR_ENZ_hPTPN11, in the positive analysis fitting direction relative to DMSO as the negative control and baseline of activity. Using a type of enzyme reporter, loss-of-signal activity can be used to understand changes in enzymatic activity as they relate to gene PTPN11. To generalize the intended target to other relatable targets, this assay endpoint is annotated to the phosphatase intended target family, where the subfamily is protein tyrosine phosphatase.
Human recombinant phosphatase PTPN11 (SHP-2) expressed in E. coli is used. Test compound and/or vehicle is preincubated with 45 ng/ml enzymeo for 15 minutes at 37 C in modified HEPES buffer pH 7.2. The reaction is initiated by addition of 100 uM DiFMUP for 60 minutes. Determination of the amount of DiFMU formed is read spectrofluorimetrically at 358 nm/450 nm. […]
As for `O=C(/C=C/c1ccc(O)cc1)CC(=O)/C=C/c1ccc(O)cc1`, the AC50 is 280 pM (active).
